PubChem BioAssay (NCATS)
For part of these data: Potency and affinity values are given separately. Activity calls are given as the source filed them. The rule behind the calls is not given here. Peptide text beside a SMILES is read from it.

Key:
[1] = Ebola virus entry assay, green fluorescence channel
[2] = Ebola virus entry assay, blue channel fluorescence
[3] = Ebola virus entry assay, green channel fluorescence

Measured: efficacy
Throughout, for efficacy: 0% is about no effect.

COC(=O)C1=C(C)NC(C)=C(C(=O)OCCc2ccc(N3CCN(C(c4ccccc4)c4ccccc4)CC3)cc2)C1c1cccc([N+](=O)[O-])c1 (centres undefined)
inactive: [1] -12.1% | [2] | [3]

CNC[C@H](O)[C@@H](O)[C@H](O)[C@H](O)CO
inactive: [1] -10.6% | [2] | [3]

COC(=O)c1cccnc1
inactive: [1] 12.2% | [2] | [3]

CCN[C@H]1CN(CCCOC)S(=O)(=O)c2sc(S(N)(=O)=O)cc21
inactive: [1] 16.3% | [2] | [3]

C=CCC1(C(C)CC)C(=O)NC(=O)NC1=O (centres undefined)
inactive: [1] 14.7% | [2] | [3]

CC(=O)OC[C@H]1O[C@@H](OC(C)=O)[C@H](OC(C)=O)[C@@H]1OC(C)=O
inactive: [1] 18.7% | [2] | [3]

Cc1cccc(C)c1NC(=O)CN1CCCCCC1
inactive: [1] -23% | [2] | [3]

CC(=O)OCC1=C(C(=O)O)N2C(=O)[C@@H](NC(=O)Cc3cccs3)[C@H]2SC1
inactive: [1] -9.53% | [2] | [3]

CC(C(=O)O)c1ccc2c(c1)[nH]c1ccc(Cl)cc12 (centres undefined)
inactive: [1] -20.7% | [2] | [3]

CCCN1CCCC[C@H]1C(=O)Nc1c(C)cccc1C
inactive: [1] 17.3% | [2] | [3]

CCCCCCNC(=O)n1cc(F)c(=O)[nH]c1=O
inactive: [1] -33.6% | [2] | [3]

CC(=O)NO
inactive: [1] -14.2% | [2] | [3]

CC(=O)c1ccc(S(=O)(=O)NC(=O)NC2CCCCC2)cc1
inactive: [1] -18.3% | [2] | [3]

Cc1cc2c(cc1CC(=O)c1sccc1S(=O)(=O)Nc1onc(C)c1Cl)OCO2
inactive: [1] -22.3% | [2] | [3]

O=C(OOC(=O)c1ccccc1)c1ccccc1
inactive: [1] -19.5% | [2] | [3]

COc1cc(OC)nc(O[C@H](C(=O)O)C(OC)(c2ccccc2)c2ccccc2)n1
inactive: [1] 36.2% | [2] | [3]

CS(=O)(=O)c1ccc([C@@H](O)[C@@H](CO)NC(=O)C(Cl)Cl)cc1
inactive: [1] -14.2% | [2] | [3]

CCNC(=O)[C@@H]1CCCN1C(=O)[C@H](CCCN=C(N)N)NC(=O)[C@H](CC(C)C)NC(=O)CNC(=O)[C@H](Cc1ccc(O)cc1)NC(=O)[C@H](CO)NC(=O)[C@H](Cc1c[nH]c2ccccc12)NC(=O)[C@H](Cc1cnc[nH]1)NC(=O)[C@@H]1CCC(=O)N1 (HELM PEPTIDE1{[Glp].H.W.S.Y.G.L.R.P.[CCN[*:1]]}$$$$V2.0)
inactive: [1] 17.9% | [2] | [3]

CC(=O)CC/C=C(\C)CC/C=C(\C)CC/C=C(\C)CCC=C(C)C
inactive: [1] -14.5% | [2] | [3]

O=C(O)Cc1ccc(OCCNC[C@H](O)c2ccccc2)cc1
inactive: [1] -33.3% | [2] | [3]

O=C1OC(CN2CCOCC2)CN1/N=C/c1ccc([N+](=O)[O-])o1 (centres undefined)
inactive: [1] 29.1% | [2] | [3]

Nc1nc(N)c(-c2ccccc2)s1
inactive: [1] 13% | [2] | [3]

Cc1c[nH]c2ccccc12
inactive: [1] -29.9% | [2] | [3]

CC(C)(C)CC(C)(C)c1ccc(O)c(-n2nc3ccccc3n2)c1
inactive: [1] 9.19% | [2] | [3]

Oc1ccc(Cl)c2cccnc12
inactive: [1] -23.9% | [2] | [3]

COc1ccc(C2C(=O)c3ccccc3C2=O)cc1
inactive: [1] -26.8% | [2] | [3]

O=C(O)Cn1cnnn1
inactive: [1] 14.2% | [2] | [3]

CC1(C)S[C@@H]2[C@H](NC(=O)C(c3ccccc3)S(=O)(=O)O)C(=O)N2[C@H]1C(=O)O (some centres undefined)
inactive: [1] 24.6% | [2] | [3]

CN(C)CCN1CCN(c2cccc(Cl)c2)C1=O
inactive: [1] -56.2% | [2] | [3]

CC(C(=O)O)c1ccc2c(c1)CC(=O)c1ccccc1S2 (centres undefined)
inactive: [1] 23.3% | [2] | [3]

CCCCCCCCCCOc1cc2c(=O)c(C(=O)OCC)c[nH]c2cc1OCC
inactive: [1] 11% | [2] | [3]

Cc1cccc(C(=O)O)c1O
inactive: [1] 15.1% | [2] | [3]

N[C@@H](COP(=O)(O)O)C(=O)O
inactive: [1] -11.1% | [2] | [3]

CC(C)=CCC/C(C)=C/CC/C(C)=C/CCC(=O)OC/C=C(\C)CCC=C(C)C
inactive: [1] 10.8% | [2] | [3]

NCCCNCCSP(=O)(O)O
inactive: [1] 18% | [2] | [3]

CN[C@@H]1[C@@H](O)[C@@H](O[C@@H]2[C@H](O)[C@H](O[C@H]3OC(CN)=CC[C@H]3N)[C@@H](N)C[C@H]2N)OCC1(C)O (some centres undefined)
inactive: [1] -7.04% | [2] | [3]

Oc1ccccc1
inactive: [1] 23.9% | [2] | [3]

COc1ccc2cc1Oc1cc3c(cc1OC)CC[N+](C)(C)[C@H]3Cc1ccc(cc1)Oc1c(OC)c(OC)cc3c1[C@@H](C2)[N+](C)(C)CC3
inactive: [1] -25.2% | [2] | [3]

CC(=O)Nc1ncc([N+](=O)[O-])s1
inactive: [1] 20.3% | [2] | [3]

Clc1ccccc1N1CCNCC1
inactive: [1] -17.1% | [2] | [3]

Nc1c[n+](N2CCOCC2)no1
inactive: [1] -8.8% | [2] | [3]

CC(=O)OCC[N+](C)(C)C
inactive: [1] -18% | [2] | [3]

CC(=O)O[C@@H]1CC2C3CCc4cc(OC(=O)c5ccccc5)ccc4C3CCC2(C)[C@H]1OC(C)=O (some centres undefined)
inactive: [1] 11.6% | [2] | [3]

CCCCCC=CCC=CCCCCCCCC(=O)OCC
inactive: [1] 15.2% | [2] | [3]

COc1ccc(C(=O)NCc2ccc(OCCN(C)C)cc2)cc1OC
inactive: [1] -7.96% | [2] | [3]

Cc1ccc(O)c2ncccc12
inactive: [1] 17.9% | [2] | [3]

C=CCn1c(=O)n([C@@H]2O[C@H](CO)[C@@H](O)[C@H]2O)c2nc(N)[nH]c(=O)c21
inactive: [1] -17.7% | [2] | [3]

CN=C(NC#N)NCCSCc1csc(N=C(N)N)n1
inactive: [1] -13.8% | [2] | [3]

O=C(O)/C=C(\CC(=O)O)C(=O)O
inactive: [1] -11% | [2] | [3]

CCCC(CCC)(C(=O)OCC)C(=O)OCC
inactive: [1] 21% | [2] | [3]

CO/N=C(/C(=O)N[C@@H]1C(=O)N2C(C(=O)[O-])=C(C[n+]3ccn4ncccc43)CS[C@H]12)c1nsc(N)n1
inactive: [1] 12.5% | [2] | [3]

CC(C)Cn1cnc2c(N)nc3ccccc3c21
inactive: [1] -30.7% | [2] | [3]

C[C@]12C=CC(=O)C=C1CC[C@@H]1[C@@H]2C(=O)C[C@@]2(C)[C@H]1CC[C@]2(O)C(=O)CO
inactive: [1] -19.9% | [2] | [3]

O=C(OCC1(COC(=O)c2cccnc2)CCCC(COC(=O)c2cccnc2)(COC(=O)c2cccnc2)C1O)c1cccnc1
inactive: [1] -19.2% | [2] | [3]

CN1[C@@H]2CC(OC(=O)[C@H](CO)c3ccccc3)C[C@H]1[C@@H]1O[C@@H]12 (some centres undefined)
inactive: [1] -18.3% | [2] | [3]

COC(=O)c1cc(Cl)c(NC(C)=O)cc1OC
inactive: [1] -16.3% | [2] | [3]

NCCCC[C@H](N[C@@H](CCc1ccccc1)C(=O)O)C(=O)N1CCC[C@H]1C(=O)O
inactive: [1] -19.4% | [2] | [3]

Nc1ncnc2c1ncn2[C@@H]1O[C@H](COP(=O)(O)O)[C@@H](O)[C@H]1O
inactive: [1] 14.6% | [2] | [3]

C[C@]12Cc3cn[nH]c3C[C@@H]1CC[C@@H]1[C@@H]2CC[C@@]2(C)[C@H]1CC[C@]2(C)O
inactive: [1] 8.25% | [2] | [3]

CN1CC[C@]23c4c5ccc(O)c4O[C@H]2[C@@H](O)CC[C@H]3[C@H]1C5
inactive: [1] 13.6% | [2] | [3]

Cc1nc2c([nH]1)c(=O)n(C)c(=O)n2Cc1ccco1
inactive: [1] 40.2% | [2] | [3]

CC1(C)Oc2ccc(C#N)cc2[C@@H](N2CCCC2=O)[C@@H]1O
inactive: [1] -10.5% | [2] | [3]

O=C(O)CN1C(=O)c2cccc3cccc(c23)C1=O
inactive: [1] 11.9% | [2] | [3]

O=C1[C@@H]2[C@H]3CC[C@H](C3)[C@@H]2C(=O)N1CCCCN1CCN(c2ncccn2)CC1
inactive: [1] -13.3% | [2] | [3]

COc1ccc(C(=O)N2CCN(CC(=O)N3CCOCC3)CC2)cc1
inactive: [1] -11.2% | [2] | [3]

CC(CCc1ccc2c(c1)OCO2)NN (centres undefined)
inactive: [1] 17.5% | [2] | [3]

COC(=O)C1=C(C)NC(C)=C(C(=O)OCC(C)=O)C1c1ccccc1[N+](=O)[O-] (centres undefined)
inactive: [1] -11.1% | [2] | [3]

Cc1ccc(S(=O)(=O)NC(=O)NC2CCCCCCC2)cc1
inactive: [1] -10.6% | [2] | [3]

CCOC(=O)c1ccc(N)cc1
inactive: [1] 26.1% | [2] | [3]

CCCc1c(OCCCCc2nn[nH]n2)ccc(C(C)=O)c1O
inactive: [1] 28.7% | [2] | [3]

O=S(=O)(O)c1cc(I)c(O)c2ncccc12
inactive: [1] 29.1% | [2] | [3]

COC(=O)/C=C\C(=O)OC
inactive: [1] 24.5% | [2] | [3]

CCN1CCC[C@H]1CNC(=O)c1cc(S(N)(=O)=O)ccc1OC
inactive: [1] -21.3% | [2] | [3]
